# Screening data from PubChem BioAssay.
# D1 antagonist: blocks dopamine activation of the human D1 receptor | HEK293 TREx D1 cells, calcium flux, dopamine EC80; hits give low values | activity change, negative = inhibition, % at 10 µM | 3.2% of 360,000 active; in the data active means activity change below about -30%; further: on the % scale 0 is the no-effect control and ±100 the full control effect
#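 Antagonism measured as reduced calcium response to an EC80 dopamine addition following 180 s compound pre-read; cells were inducible HEK293 Trex D1 plated overnight at 30 C, read kinetically at 1 cycle/sec.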
# D1 agonist: agonists of human D1 dopamine receptor; P21728; HEK293 T-REx D1 cells, calcium flux, agonist mode; activation, % at 2 µM; 1% of 360,000 active; AID 504660; further: 0% is about no effect
#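 Agonism was scored from calcium flux recorded over 180 s (1 read/s) after pintool compound addition, following a 10-cycle baseline. Cells were inducible force-coupled HEK293 TREx D1, plated overnight at 30 C and loaded with no-wash calcium dye.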
# TRHR ag: TRH receptor (human) agonism | activation, % at 2 µM | 0.18% of 360,000 active | TRHR cells, calcium flux fluo-8, FDSS agonist mode | P34981; further: 0% is about no effect
# Target sequence (P34981 whole entry, looked up): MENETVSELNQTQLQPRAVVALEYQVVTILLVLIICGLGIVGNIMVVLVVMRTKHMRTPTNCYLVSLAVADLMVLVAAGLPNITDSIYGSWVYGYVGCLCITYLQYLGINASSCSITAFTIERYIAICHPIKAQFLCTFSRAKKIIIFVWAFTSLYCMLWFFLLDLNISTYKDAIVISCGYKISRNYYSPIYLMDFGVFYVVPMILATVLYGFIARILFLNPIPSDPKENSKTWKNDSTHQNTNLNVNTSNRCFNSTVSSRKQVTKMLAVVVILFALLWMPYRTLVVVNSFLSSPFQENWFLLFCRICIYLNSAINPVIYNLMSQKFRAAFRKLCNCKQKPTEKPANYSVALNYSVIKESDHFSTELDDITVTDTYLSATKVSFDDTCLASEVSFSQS
#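 Agonist-mode FDSS calcium read (Ex 480/Em 530, 1 s cycles) in 1536-well TRHR cells with fluo-8 dye, after 10-cycle baseline and 23 nL compound addition; TRH at EC20 (10 nM final) added afterwards for the enhancer phase.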
# D1 potentiator: human D1 dopamine receptor positive modulation. P21728. potentiation, % at 10 µM. HEK293 TREx D1 cells, calcium flux, dopamine EC20 potentiation. 0.036% of 360,000 active; in the data active means potentiation above about 30%; further: 0% is about no effect
# TRHR enhancer: TRH receptor (human) allosteric enhancement | P34981 | TRHR cells, fluo-8 calcium fluorescence, EC20 TRH enhancement | enhancement, % at 2 µM | 0.66% of 360,000 active; in the data active means enhancement above about 30%; further: 0% is about no effect
#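 TRHR-expressing cells loaded with fluo-8 calcium dye were read kinetically (ex 480/em 530) during compound addition, then stimulated with an EC20 of TRH (10 nM final). Enhancement of the Gq-mediated intracellular calcium response was scored.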
# * marks the source's active call; other numbers are inactive results; ! = not confirmed by another sample. Sampled rows, rich in hits. Any-hit rate of the full collection: about 4.7%. Unless noted, no stated cut-off is given here; in the data, active means activation above about 30%; inactive means the rest.
SMILES,D1 antagonist,D1 agonist,TRHR ag,D1 potentiator,TRHR enhancer
Cn1cc(C(=O)NCCc2ccc(Cl)cc2)c(=O)c2cc(S(=O)(=O)N3CCOCC3)ccc21,-1.0,-0.1,0.7,-0.2,-1.7
Cc1ccc2c(C)c(C(=O)N(C)C(C)c3ccon3)oc2c1C (stereo not given),-39.3*,2.1,0.0,-0.9,0.9
COc1c(Cl)cccc1NC(=O)c1c(NC(=O)Cc2ccccc2)sc2c1CCCC2,5.3,1.4,0.1,-5.7,-1.2
CC(CNC(=O)c1ccc(Cn2c(SCc3ccccc3)nc3cccnc32)cc1)c1ccccc1 (stereo not given),-0.5,13.9,-1.0,-2.3,10.6
CCc1nc(Oc2cccc(F)c2)c2oc3ccccc3c2n1,26.3,5.2,0.6,-2.5,-0.1
CCOC(=O)C1CSC(CC(=O)Nc2ccc(Cl)c(Cl)c2)C(=O)N1 (stereo not given),-32.0*,20.2,-0.1,-8.7,12.7
COc1ccccc1C(C)NCC(=O)NC(=O)NCc1ccco1 (stereo not given),35.2,-2.1,-0.9,-1.5,0.3
N#C/C(=C/c1ccc(-c2ccccc2)o1)c1nc(-c2cccs2)cs1,-7.6,215.0*,67.7*,-6.5,-0.2
CN1CCN(C(=O)Cn2c(-c3cccs3)cc3cc(Cl)ccc32)CC1,-14.7,16.6,-0.6,-4.2,12.4
Cc1ccc(-c2noc(C3CCCN(C(=O)c4cccc(F)c4)C3)n2)cc1 (stereo not given),-31.1*,11.5,0.7,0.9,-2.8
COc1cccc(COC(=O)C2CCN(C(=O)c3ccc(F)cc3)CC2)c1OC,-45.4*,19.1,-0.1,-10.7,-6.1
N=c1sccn1CC(=O)Nc1cc(Cl)ccc1Oc1ccccc1,-10.6,55.5*,1.9,-2.2,-14.3
CCCOc1ccccc1C1C(C(=O)Nc2ccccc2)=C(C)Nc2nnnn21 (stereo not given),5.3,39.0*,-0.7,-7.3,48.9*
Cc1cc(NC2CCCCC2)nc(NCc2ccccc2)n1,3.2,54.9*,4.0,-4.0,2.3
COc1cccc(-c2ccc3c(N)c(C(=O)c4ccc(Br)cc4)sc3n2)c1,-4.2,80.5*,16.1,-0.7,-1.4
CCN(c1ccccc1)S(=O)(=O)c1nnc(NC(=O)c2cccs2)s1,-41.3*,23.4,-0.2,-3.4,6.0
COc1ccc(NC(=O)CN2C(=O)COc3ccc(S(=O)(=O)Nc4ccccc4)cc32)cc1OC,-15.1,1.5,-0.1,1.6,3.0
Cn1c(SCC(=O)Nc2ccc(F)cc2)nnc1C1CC1,-0.7,0.6,0.6,-5.8,-4.1
Cc1cc(Nc2cccc(O)c2)c2cccc(Br)c2n1,13.1,6.0,-1.4,-4.2,-1.5
CCN1CCN(c2nc3c(C)cccn3c(=O)c2/C=C(\C#N)C(=O)NCCOC)CC1,-1.0,14.8,30.0*,-7.8,-4.7
CCN(Cc1ccccc1)C(=O)c1cccc(S(=O)(=O)N2CCN(c3ccccc3)CC2)c1,21.8,4.6,-0.1,-1.1,-0.6
CCCC(=O)Nc1ccc2nc(SCC(=O)Nc3ccc(N4CCOCC4)c(Cl)c3)sc2c1,-18.1,2.4,-0.8,0.1,12.8
CC(C)c1ccc(NC(=O)C2CCCN(S(=O)(=O)c3ccc(Br)s3)C2)cc1 (stereo not given),0.1,4.5,0.9,1.4,-0.1
COc1ccc(NC(=O)NC(C)c2c(-n3cccc3)sc3c2CCN(C)C3)c(OC)c1 (stereo not given),7.7,1.1,0.5,-1.0,-2.6
COc1ccc(NC(=O)CSc2nnnn2-c2ccccc2OC)c(OC)c1,-68.4*,7.5,0.1,-4.8,-1.3
SMILES,D1 antagonist,D1 agonist,TRHR ag,D1 potentiator,TRHR enhancer
Cc1ccccc1Nc1sc(C(=O)c2ccccc2)c(N)c1S(C)(=O)=O,1.9,10.8,-1.3,-2.6,-1.9
S=C(NCc1ccc(Cl)cc1)Nc1ccccc1,2.2,22.4,-0.2,-9.8,0.4
O=S(=O)(c1ccccc1)C1CON(Cc2ccccc2)C1c1ccccc1 (stereo not given),-9.1,1.9,0.8,-3.2,14.4
Cc1ccc(C(=O)NCC(c2cccnc2)N2CCc3ccccc3C2)cc1C (stereo not given),-31.2*,3.3,0.1,-3.4,1.5
Cc1ccccc1OCCSc1nc2ccc(NC(=O)c3cccc(F)c3)cc2s1,-7.4,-0.4,-1.1,3.0,2.6
CCOc1ncccc1C(=O)OCC(=O)NCCc1ccccc1,-0.3,0.8,0.0,0.0,30.9*
